The source of these data is PubChem BioAssay (NCI).

About 83,000 compounds went through this panel and 20% of them were active in at least one assay; those are over-represented in the sample as a whole.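 Single-concentration screen, 48 h exposure, 96-well plates. Endpoint: percent growth. Below 10 = active.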 A number with no mark means an inactive call. Active and inactive are the calls of the source.

Among the test systems are BT-549 breast; MDA-MB-435 melanoma; SW-620 colon; MCF7 breast; HCT-116 colon; HCC-2998 colon; KM12 colon.
Holding throughout (assay): NCI-60 one-dose screen, 48 h (100 = growth as untreated, 0 = no growth, -100 = all killed)
Conditions in all cases: 10 µM unless noted

As for `O=C1CN(c2ccccc2)C(=O)C1C(=O)Nc1ccc(Cl)c(Cl)c1` (configuration not stated), the growth in the assay with BT-549 breast is 23.4% [100 µM]; in the assay with MDA-MB-435 melanoma it was 7.79% [100 µM] (active); in the assay on SW-620 colon, 20.1% [100 µM]; in the assay with MCF7 breast, 15.7% [100 µM]; in the assay on HCT-116 colon, -19.4% [100 µM] (active); in the assay with HCC-2998 colon it was 2.18% [100 µM] (active). Moreover, the growth in the assay on KM12 colon is 17.2% [100 µM].

Take `COC(=O)[C@]12CC[C@@H](C)[C@H](C)[C@@H]1C1=CC[C@@H]3[C@@]4(C)C=C(O)C(=O)C(C)=C4CC[C@@]3(C)[C@]1(C)CC2`: the growth was 69.1% with BT-549 breast; 49% in the assay on MDA-MB-435 melanoma; 27.9% in the assay with SW-620 colon; 9.96% (active) in the assay with HCC-2998 colon; 30.3% in the assay on KM12 colon.

On to `C=C1C(=O)O[C@H]2[C@H]1CC/C(COC(=O)NCc1cc3ccccc3[nH]1)=C\CC[C@@]1(C)O[C@@H]21`, for which the growth in the assay on BT-549 breast was -24.2% (active); with MDA-MB-435 melanoma, 2.87% (active); with SW-620 colon, -37.8% (active); in the assay with MCF7 breast it was 0.667% (active); in the assay with HCT-116 colon it was -81.9% (active); with HCC-2998 colon it was 98.3%. Besides, the growth in the assay with KM12 colon was 81%.

Turning to `C=C(C)[C@@H]1CC[C@]2(C)[C@H](CC=C3[C@@H]4CC(C)(C)CC[C@]4(C(=O)OC)CC[C@]32C)[C@@]1(C)CC/C(N)=N/O`, the growth in the assay with BT-549 breast is 63.7%; in the assay on MDA-MB-435 melanoma it was 80.5%; in the assay on SW-620 colon, 67.6%; in the assay on MCF7 breast, 3.92% (active); in the assay on HCT-116 colon, 18.5%; in the assay on HCC-2998 colon it was -53% (active). Besides, the growth with KM12 colon is 61%.

On to `Clc1cc(Cl)cc(Nc2ccc3c(OCCCN4CCOCC4)cccc3n2)c1`, for which the growth with BT-549 breast was 72.7%; with MDA-MB-435 melanoma, 57.4%; in the assay with SW-620 colon, -41.9% (active); in the assay with MCF7 breast it was 21.6%; in the assay with HCT-116 colon, 27.5%; in the assay with HCC-2998 colon, 36.7%. Moreover, the growth in the assay with KM12 colon was -51.2% (active).

Take `N#CC1=C(N)Oc2c(c(N)nn2-c2ccccc2)C1c1ccc(Cl)cc1Cl` (configuration not stated): the growth is 97.8% with BT-549 breast; 103% in the assay on MDA-MB-435 melanoma; 100% in the assay with SW-620 colon; 98.3% with MCF7 breast; 94.4% in the assay on HCT-116 colon; 106% in the assay on HCC-2998 colon. For the same compound, in the assay with KM12 colon, the growth was 99.3%.

`C#CCn1c(C)cc(C)c(C#N)c1=O`: the growth was 98% in the assay on BT-549 breast; 106% in the assay with MDA-MB-435 melanoma; 104% in the assay with SW-620 colon; 91.5% in the assay on MCF7 breast; 103% with HCT-116 colon; 105% in the assay on HCC-2998 colon. In the assay on KM12 colon, the growth is 101%.

In the case of `O=C1c2ccccc2C(=Cc2ccccc2)c2ccccc21`, the growth is -3.95% (active) in the assay with BT-549 breast; -56.4% (active) in the assay on MDA-MB-435 melanoma; 12.6% with SW-620 colon; -45.7% (active) in the assay with HCC-2998 colon; -26.6% (active) in the assay with KM12 colon.

In the case of `N#C/C(=C\c1ccc(-c2ccccc2)o1)c1nc(-c2ccco2)cs1`, the growth in the assay on BT-549 breast was 94.6%; in the assay with MDA-MB-435 melanoma, 99.2%; with SW-620 colon, 99.2%; in the assay on MCF7 breast it was 17.6%; with HCC-2998 colon, 32.1%; in the assay on KM12 colon, 48.1%.

`O=C(/C(=C(\C(=O)c1ccccc1)c1ccccc1)c1ccccc1)c1ccccc1`: the growth in the assay on MDA-MB-435 melanoma is 73.6%; in the assay with SW-620 colon it was 38.5%; with MCF7 breast it was 42.6%; in the assay with HCT-116 colon it was 14.1%; in the assay on HCC-2998 colon it was 52%; in the assay with KM12 colon it was 17.1%.

As for `CC(C)(C)c1[nH]nc2c1C(c1cc3ccccc3[nH]c1=O)Nc1cc(C(=O)OCc3ccccc3)ccc1N2` (configuration not stated), the growth is 56.4% with BT-549 breast; 39.9% with MDA-MB-435 melanoma; 54.4% in the assay with SW-620 colon; 38.1% in the assay with MCF7 breast; 38.4% in the assay with HCT-116 colon; 55.9% in the assay with HCC-2998 colon.

Consider `COc1cccc(NC(=O)c2sc3nc4c(cc3c2N)C(=O)CCC4)c1`, for which the growth in the assay on BT-549 breast was 29.9%; in the assay with MDA-MB-435 melanoma it was -37.2% (active); with SW-620 colon it was 23.6%; in the assay on MCF7 breast it was 29.4%; in the assay with HCT-116 colon it was 17.6%; with HCC-2998 colon, 19.9%. In the assay on KM12 colon, the growth is 16.6%.

`O=[N+]([O-])c1ccc(N/N=C(\C(=N/Nc2ccc([N+](=O)[O-])cc2[N+](=O)[O-])c2ccccc2)c2ccccc2)c([N+](=O)[O-])c1`: the growth in the assay on MDA-MB-435 melanoma is 77.8%; in the assay on SW-620 colon, 72.8%; with MCF7 breast, 96.3%; in the assay with HCT-116 colon, 65%; with HCC-2998 colon, 89.6%; in the assay with KM12 colon, 88.5%.

Consider `Cc1ccc2c(c1)c(-c1nc(-c3c[nH]c4ncccc34)cs1)cn2C`, for which the growth with BT-549 breast is 104%; in the assay with MDA-MB-435 melanoma it was 96.5%; with SW-620 colon it was 112%; in the assay with MCF7 breast, 17.4%; in the assay with HCT-116 colon, 85.1%; in the assay on HCC-2998 colon it was 80%. The growth in the assay on KM12 colon is 57.8%.

In the case of `COc1ccc(NC(=O)c2ccoc2COc2ccccc2)cc1`, the growth was 92% with BT-549 breast; 73.6% in the assay on MDA-MB-435 melanoma; 97.9% in the assay with SW-620 colon; 88.6% with MCF7 breast; 87.4% in the assay with HCT-116 colon; 93% with HCC-2998 colon. For the same compound, the growth in the assay with KM12 colon is 93.9%.

Turning to `COc1cc(-c2c(C#N)c(-c3cccs3)nc3c2c(-c2ccccc2)nn3-c2ccccc2)ccc1O`, the growth with BT-549 breast was 101%; in the assay on MDA-MB-435 melanoma, 74.8%; with SW-620 colon, 88%; in the assay with MCF7 breast, 76.4%; in the assay on HCT-116 colon, 56.8%; in the assay with HCC-2998 colon it was 99.6%. In addition, in the assay with KM12 colon, the growth is 78.4%.

On to `Cn1cc(-c2csc(-c3cn(CCN)c4ccccc34)n2)c2cccnc21`, for which the growth is 59.6% with BT-549 breast; 16.6% in the assay with MDA-MB-435 melanoma; 44.2% in the assay with SW-620 colon; 16.7% with MCF7 breast; 36.9% in the assay on HCT-116 colon; 46.3% with KM12 colon.

Take `COc1ccc(C2c3ccccc3NC(=O)N2C2CCN(C)CC2)c(OC)c1` (configuration not stated): the growth in the assay on BT-549 breast is 107%; with MDA-MB-435 melanoma, 72%; in the assay with SW-620 colon it was 101%; in the assay on MCF7 breast, 78.1%; in the assay on HCT-116 colon, 107%; in the assay with HCC-2998 colon it was 105%. In addition, the growth in the assay on KM12 colon is 99.6%.

For `CC(=O)Nc1cc(F)cc(C(F)(F)F)c1Cl`, the growth was 95.8% with BT-549 breast; 99.3% with MDA-MB-435 melanoma; 95.2% in the assay on SW-620 colon; 91.5% in the assay with MCF7 breast; 94.1% in the assay on HCT-116 colon; 98.4% in the assay with HCC-2998 colon. In addition, the growth with KM12 colon is 96.3%.

For `Oc1ccc(CCC2CCCC(CCc3ccc(OCCF)cc3)N2)cc1` (configuration not stated), the growth is 96.4% in the assay on BT-549 breast; 99.5% in the assay with MDA-MB-435 melanoma; 112% in the assay with SW-620 colon; 89% with MCF7 breast; 86% in the assay on HCT-116 colon; 88.4% with HCC-2998 colon. Further, the growth in the assay with KM12 colon was 104%.

With `N#C/C(=C\c1ccc(-c2ccc(Br)cc2)o1)c1nc(-c2ccco2)cs1`, the growth in the assay with BT-549 breast was 98%; in the assay with MDA-MB-435 melanoma, 98.2%; in the assay on SW-620 colon, 95.6%; with HCT-116 colon, 95.6%; in the assay with HCC-2998 colon, 34.1%; in the assay with KM12 colon, 59.4%.
